# Assay results as given in article PMC8222333, “AsCas12a ultra nuclease facilitates the rapid generation of therapeutic cell medicines”.
# B1: AAAT (dsDNA)
# DNA 1: GCTATCTAGTGCTCAGTACGCACTGAAATAGGAAACTTCTGGCAGGACCAGGTCATGAGATCGGAAGAGCACACGTCTGAACTCCAGTCA
# DNA 2: TGACTGGAGTTCAGACGTGTGCTCTTCCGATCTCATGACCTGGTCCTGCCAGAAGTTTCCTATTTCAGTGCGTACTGAGCACTAGATAGC
# RNA: AAUUUCUACUCUUGUAGAUAGGAAACUUCUGGCAGGACC
# B2: CACT (dsDNA)
# DNA 1: GCTATCTAGTGCTCAGTACGCACTGCACTAGGAAACTTCTGGCAGGACCAGGTCATGAGATCGGAAGAGCACACGTCTGAACTCCAGTCA
# DNA 2: TGACTGGAGTTCAGACGTGTGCTCTTCCGATCTCATGACCTGGTCCTGCCAGAAGTTTCCTAGTGCAGTGCGTACTGAGCACTAGATAGC
# RNA: AAUUUCUACUCUUGUAGAUAGGAAACUUCUGGCAGGACC
# B3: ATCT (dsDNA)
# DNA 1: GCTATCTAGTGCTCAGTACGCACTGATCTAGGAAACTTCTGGCAGGACCAGGTCATGAGATCGGAAGAGCACACGTCTGAACTCCAGTCA
# DNA 2: TGACTGGAGTTCAGACGTGTGCTCTTCCGATCTCATGACCTGGTCCTGCCAGAAGTTTCCTAGATCAGTGCGTACTGAGCACTAGATAGC
# RNA: AAUUUCUACUCUUGUAGAUAGGAAACUUCUGGCAGGACC
# B4: ATGC (dsDNA)
# DNA 1: GCTATCTAGTGCTCAGTACGCACTGATGCAGGAAACTTCTGGCAGGACCAGGTCATGAGATCGGAAGAGCACACGTCTGAACTCCAGTCA
# DNA 2: TGACTGGAGTTCAGACGTGTGCTCTTCCGATCTCATGACCTGGTCCTGCCAGAAGTTTCCTGCATCAGTGCGTACTGAGCACTAGATAGC
# RNA: AAUUUCUACUCUUGUAGAUAGGAAACUUCUGGCAGGACC
# B5: ACCT (dsDNA)
# DNA 1: GCTATCTAGTGCTCAGTACGCACTGACCTAGGAAACTTCTGGCAGGACCAGGTCATGAGATCGGAAGAGCACACGTCTGAACTCCAGTCA
# DNA 2: TGACTGGAGTTCAGACGTGTGCTCTTCCGATCTCATGACCTGGTCCTGCCAGAAGTTTCCTAGGTCAGTGCGTACTGAGCACTAGATAGC
# RNA: AAUUUCUACUCUUGUAGAUAGGAAACUUCUGGCAGGACC
# B6: ACCA (dsDNA)
# DNA 1: GCTATCTAGTGCTCAGTACGCACTGACCAAGGAAACTTCTGGCAGGACCAGGTCATGAGATCGGAAGAGCACACGTCTGAACTCCAGTCA
# DNA 2: TGACTGGAGTTCAGACGTGTGCTCTTCCGATCTCATGACCTGGTCCTGCCAGAAGTTTCCTTGGTCAGTGCGTACTGAGCACTAGATAGC
# RNA: AAUUUCUACUCUUGUAGAUAGGAAACUUCUGGCAGGACC
# B7: ATAT (dsDNA)
# DNA 1: GCTATCTAGTGCTCAGTACGCACTGATATAGGAAACTTCTGGCAGGACCAGGTCATGAGATCGGAAGAGCACACGTCTGAACTCCAGTCA
# DNA 2: TGACTGGAGTTCAGACGTGTGCTCTTCCGATCTCATGACCTGGTCCTGCCAGAAGTTTCCTATATCAGTGCGTACTGAGCACTAGATAGC
# RNA: AAUUUCUACUCUUGUAGAUAGGAAACUUCUGGCAGGACC
# B8: CATG (dsDNA)
# DNA 1: GCTATCTAGTGCTCAGTACGCACTGCATGAGGAAACTTCTGGCAGGACCAGGTCATGAGATCGGAAGAGCACACGTCTGAACTCCAGTCA
# DNA 2: TGACTGGAGTTCAGACGTGTGCTCTTCCGATCTCATGACCTGGTCCTGCCAGAAGTTTCCTCATGCAGTGCGTACTGAGCACTAGATAGC
# RNA: AAUUUCUACUCUUGUAGAUAGGAAACUUCUGGCAGGACC
# B9: CATC (dsDNA)
# DNA 1: GCTATCTAGTGCTCAGTACGCACTGCATCAGGAAACTTCTGGCAGGACCAGGTCATGAGATCGGAAGAGCACACGTCTGAACTCCAGTCA
# DNA 2: TGACTGGAGTTCAGACGTGTGCTCTTCCGATCTCATGACCTGGTCCTGCCAGAAGTTTCCTGATGCAGTGCGTACTGAGCACTAGATAGC
# RNA: AAUUUCUACUCUUGUAGAUAGGAAACUUCUGGCAGGACC
# B10: AGGG (dsDNA)
# DNA 1: GCTATCTAGTGCTCAGTACGCACTGAGGGAGGAAACTTCTGGCAGGACCAGGTCATGAGATCGGAAGAGCACACGTCTGAACTCCAGTCA
# DNA 2: TGACTGGAGTTCAGACGTGTGCTCTTCCGATCTCATGACCTGGTCCTGCCAGAAGTTTCCTCCCTCAGTGCGTACTGAGCACTAGATAGC
# RNA: AAUUUCUACUCUUGUAGAUAGGAAACUUCUGGCAGGACC
# B11: CATA (dsDNA)
# DNA 1: GCTATCTAGTGCTCAGTACGCACTGCATAAGGAAACTTCTGGCAGGACCAGGTCATGAGATCGGAAGAGCACACGTCTGAACTCCAGTCA
# DNA 2: TGACTGGAGTTCAGACGTGTGCTCTTCCGATCTCATGACCTGGTCCTGCCAGAAGTTTCCTTATGCAGTGCGTACTGAGCACTAGATAGC
# RNA: AAUUUCUACUCUUGUAGAUAGGAAACUUCUGGCAGGACC
# B12: AATG (dsDNA)
# DNA 1: GCTATCTAGTGCTCAGTACGCACTGAATGAGGAAACTTCTGGCAGGACCAGGTCATGAGATCGGAAGAGCACACGTCTGAACTCCAGTCA
# DNA 2: TGACTGGAGTTCAGACGTGTGCTCTTCCGATCTCATGACCTGGTCCTGCCAGAAGTTTCCTCATTCAGTGCGTACTGAGCACTAGATAGC
# RNA: AAUUUCUACUCUUGUAGAUAGGAAACUUCUGGCAGGACC
# B13: ACAT (dsDNA)
# DNA 1: GCTATCTAGTGCTCAGTACGCACTGACATAGGAAACTTCTGGCAGGACCAGGTCATGAGATCGGAAGAGCACACGTCTGAACTCCAGTCA
# DNA 2: TGACTGGAGTTCAGACGTGTGCTCTTCCGATCTCATGACCTGGTCCTGCCAGAAGTTTCCTATGTCAGTGCGTACTGAGCACTAGATAGC
# RNA: AAUUUCUACUCUUGUAGAUAGGAAACUUCUGGCAGGACC
# B14: ATAG (dsDNA)
# DNA 1: GCTATCTAGTGCTCAGTACGCACTGATAGAGGAAACTTCTGGCAGGACCAGGTCATGAGATCGGAAGAGCACACGTCTGAACTCCAGTCA
# DNA 2: TGACTGGAGTTCAGACGTGTGCTCTTCCGATCTCATGACCTGGTCCTGCCAGAAGTTTCCTCTATCAGTGCGTACTGAGCACTAGATAGC
# RNA: AAUUUCUACUCUUGUAGAUAGGAAACUUCUGGCAGGACC
# B15: ATCA (dsDNA)
# DNA 1: GCTATCTAGTGCTCAGTACGCACTGATCAAGGAAACTTCTGGCAGGACCAGGTCATGAGATCGGAAGAGCACACGTCTGAACTCCAGTCA
# DNA 2: TGACTGGAGTTCAGACGTGTGCTCTTCCGATCTCATGACCTGGTCCTGCCAGAAGTTTCCTTGATCAGTGCGTACTGAGCACTAGATAGC
# RNA: AAUUUCUACUCUUGUAGAUAGGAAACUUCUGGCAGGACC
# Target: dAsCas12a E174R (Acidaminococcus sp., UniProt U2UMQ6 1-1307, E174R;D908A;E993A;D1235A)
# Experiment: Spec-seq (native PAGE EMSA with sequencing of bound and unbound); 25 mM Tris-HCl pH 7.4, 150 mM KCl, 5 mM MgCl2, 10% glycerol, 1 mM DTT, 40 ng/uL salmon sperm DNA; 400 nM Cas12a, 480 nM crRNA, 50 nM library, 37 C 1 h; native PAGE at room temperature; high values mean tight binding
# Conditions: protein: recombinant
row,Binder,binding signal [lnKA]
1,B1,-8.92
2,B2,-8.98
3,B3,-8.78
4,B4,-8.95
5,B5,-8.9
6,B6,-8.92
7,B7,-8.59
8,B8,-8.38
9,B9,-8.78
10,B10,-8.84
11,B11,-7.55
12,B12,-8.3
13,B13,-8.97
14,B14,-8.88
15,B15,-8.4

# Target: dAsCas12a S542R (Acidaminococcus sp., UniProt U2UMQ6 1-1307, S542R;D908A;E993A;D1235A)
# Experiment: as above
# Conditions: protein: recombinant
row,Binder,binding signal [lnKA]
1,B1,-8.45
2,B2,-8.41
3,B3,-7.09
4,B4,-8.32
5,B5,-7.8
6,B6,-6.94
7,B7,-8.38
8,B8,-8.49
9,B9,-8.13
10,B10,-8.44
11,B11,-8.31
12,B12,-8.21
13,B13,-8.62
14,B14,-8.31
15,B15,-5.58

# Target: d-enCas12a (Acidaminococcus sp., UniProt U2UMQ6 1-1307, E174R;S542R;K548R;D908A;E993A;D1235A)
# Experiment: as above
# Conditions: protein: recombinant
row,Binder,binding signal [lnKA]
1,B1,-5.69
2,B2,-4.47
3,B3,-3.06
4,B4,-5.32
5,B5,-5.41
6,B6,-4.21
7,B7,-5.63
8,B8,-4.73
9,B9,-3.35
10,B10,-5.86
11,B11,-2.95
12,B12,-3.79
13,B13,-5.81
14,B14,-5.6
15,B15,-1.74

# Target: d-enCas12a-Ultra (Acidaminococcus sp., UniProt U2UMQ6 1-1307, E174R;S542R;K548R;M537R;F870L;D908A;E993A;D1235A)
# Experiment: as above
# Conditions: protein: recombinant
row,Binder,binding signal [lnKA]
1,B1,-3.07
2,B2,-1.3
3,B3,-0.664
4,B4,-2.52
5,B5,-2.23
6,B6,-0.992
7,B7,-3.33
8,B8,-2.28
9,B9,-1.16
10,B10,-3.51
11,B11,-0.95
12,B12,-1.81
13,B13,-3.49
14,B14,-3.31
15,B15,-0.402

# Target: dAsCas12a K548R (Acidaminococcus sp., UniProt U2UMQ6 1-1307, K548R;D908A;E993A;D1235A)
# Experiment: as above
# Conditions: protein: recombinant
row,Binder,binding signal [lnKA]
1,B9,-8.88
